Source: PubChem
The list is not random: actives were taken first. Their share in the collection is about 10%.
Insulin prom inh = TRM-6 insulin promoter activity inhibition. TRM-6 cells (human fetal islet line), insulin promoter-eGFP reporter, imaging; reporter expression induced with tamoxifen. inhibition, % at 2 µM. actives 0.9% (n = 130,000);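 active = inhibition above the mean plus 3 SD, with well images judged a real hit on visual review, cut at about 60% in these data, passing the limit was not always enough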
p97 inhibitor = human p97 ATPase inhibition. recombinant p97 ATPase, Kinase-Glo ATP luminescence, 3 h. inhibition, % at 8 µM. actives 0.42% (n = 220,000); in the data active = inhibition above about 15%;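 also: 0% = DMSO vehicle and 100% = wells lacking enzyme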
Lmaj promast = inhibitors of Leishmania major promastigote growth; Leishmania major promastigotes, resazurin fluorescence viability; AID 1063; inhibition, % at 10 µM; actives 9% (n = 200,000); in the data active = inhibition above about 50%;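 also: promastigotes grown with compound for 44 hours at 28 °C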
bCat KO growth = beta-catenin-lacking colon tumor cell growth suppression; HCT116 beta-catenin knockout viability, CellTiter-Glo, 60 h; stronger effect = lower value; viability, % at 10 µM; actives 1.5% (n = 140,000);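 active = viability at or under a set limit, the compound median less 4 SD, cut at about 6% in these data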;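 also: 0% = Hyamine 1622 control at 20 µM and 100% = untreated cell control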
ROMK mod = modulates human ROMK potassium channel activity | P48048 | Tet-inducible ROMK, thallium flux fluorescence; actives lie on both sides | B-score at 10 µM | actives 2% (n = 130,000);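 active = signal ratio slope over the read window, or its plate-corrected B-score, at least 3 SD from the plate mean, either direction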;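 also: B-score of the F/F0 ratio slope over 7 to 12 s after thallium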
Target sequence (P48048 whole entry, looked up): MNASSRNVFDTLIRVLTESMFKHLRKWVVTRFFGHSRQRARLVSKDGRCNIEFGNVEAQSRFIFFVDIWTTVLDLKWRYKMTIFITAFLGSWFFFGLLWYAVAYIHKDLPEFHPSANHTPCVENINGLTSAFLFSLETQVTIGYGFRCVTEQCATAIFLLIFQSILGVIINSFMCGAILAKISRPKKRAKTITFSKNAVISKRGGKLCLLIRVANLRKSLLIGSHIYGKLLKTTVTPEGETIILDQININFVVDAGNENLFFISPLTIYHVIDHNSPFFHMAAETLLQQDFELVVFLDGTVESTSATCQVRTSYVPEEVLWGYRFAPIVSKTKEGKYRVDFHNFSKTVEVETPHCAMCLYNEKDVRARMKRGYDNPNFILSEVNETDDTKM
PTEN del growth = growth suppressors of cells with PTEN tumor suppressor deletion; actives 1.2% (n = 140,000); HCT116 PTEN-null viability, CellTiter-Glo, 60 h; stronger effect = lower value; viability, % at 10 µM; AID 827;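 active = viability at or below a set limit, 4 SD under the median of all tested compounds, cut at about 3.7% in these data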;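 also: PTEN knockout HCT116 line with beta catenin targeted HCT116 as companion control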
Numbers without * were called inactive; ? = inconclusive; . = no result shown.

SMILES	Insulin prom inh	p97 inhibitor	Lmaj promast	bCat KO growth	ROMK mod	PTEN del growth
CCCCN(CCCC)S(=O)(=O)c1ccc(OC)c2ncccc12	-11	-5	75*	57	-2	58
COC(=O)c1cc(-c2c[nH]c3ccccc23)n[nH]1	-16	6	-1	95	.	91
COC(=O)C(C)Oc1ccc(Oc2nc(Cl)ccc2Cl)cc1 (stereo unspecified)	.	-3	-8	.	-0.36	.
Fc1ccc(C(c2nnnn2C2CCCC2)N2CCN(Cc3ccncc3)CC2)cc1 (stereo unspecified)	-32	4	43	88	.	101
CCOC(=O)CCn1nc(-c2ccc(Cl)cc2)cc1N	.	-3	4	91	.	92
CC(=O)c1cccc(NC(=O)NNC(=O)CCC(=O)Nc2ccc(C)c(C)c2)c1	22	1	-6	.	-1	.
CCOC(=O)c1c(C)sc2c1N(C(=O)CCl)c1cc(Cl)ccc1S2	3	14	101*	2.3*	.	2.2*
C=CCOCCN(C)C1=NS(=O)(=O)c2cc([N+](=O)[O-])ccc21	21	1	100*	.	0.19	.
COc1ccc2nc(-c3ccco3)c(-c3ccco3)nc2c1	-23	7	12	85	0.41	80
CCN(CC)S(=O)(=O)c1ccc(N2CCOCC2)c(NC(=O)Cc2ccccc2F)c1	6	-5	71*	74	-0.069	85
COCCCNc1oc(-c2cccs2)nc1S(=O)(=O)c1ccc(C)cc1	.	0	5	.	-1.1	.
COc1ccc(-n2nc(C(=O)Nc3nc4ccc(OC)cc4s3)c3ccccc3c2=O)c(OC)c1	34	7	-4	12	.	2.6*
CC1CCCCN1CC(O)COCCC12CC3CC(CC(C3)C1)C2 (stereo unspecified)	.	0	94*	.	1.1	.
C[C@H]1CC[C@@]2(O[C@H](CCO)C[C@@H](O)[C@@H]2O)O1	.	5	-1	.	.	.
Cc1ccc(CNC(=O)C2(NC(=O)Nc3ccc(C)cc3)CCCCC2)cc1	-61	-5	18	16	.	31
CC/C(=N\NC(=O)CCC(=O)NCc1ccccc1)c1ccc(O)cc1	.	7	-6	.	.	.
CCOc1ccc(N(CC(=O)Nc2nccs2)S(=O)(=O)c2c(C)[nH]c(=O)[nH]c2=O)cc1	.	4	-9	.	0.055	.
Cc1ccc(-n2c(SCC(=O)Nc3cccc(S(N)(=O)=O)c3)nc3ccccc32)cc1	6	8	78*	68	-0.099	56
CCOC(=O)c1ccc(N2C(=O)C(CC(N)=O)N(CCc3ccc(OC)c(OC)c3)C2=S)cc1 (stereo unspecified)	.	1	4	.	0.79	.
CCS(=O)(=O)N1CCN(C(C)CCc2ccccc2)CC1 (stereo unspecified)	-29	-3	75*	94	0.23	84
O=C(COc1ccc(Cl)cc1)Nc1cc(S(=O)(=O)N2CCCCC2)ccc1N1CCCCC1	15	2	26	81	0.014	72
Cc1ccccc1C(=O)OCc1cnc(Cl)s1	.	2	2	.	-1.3	.
N#Cc1c(-c2ccco2)cc(-c2cccnc2)nc1N	57	5	18	70	-2.7	78
Cc1cc(C)nc(NS(=O)(=O)c2ccc(N/C=C/C(=O)c3ccc(Cl)cc3)cc2)n1	?	2	58*	64	0.14	65
Cc1sc2nc(-c3ccccn3)[nH]c(=O)c2c1-c1ccccc1	.	-2	99*	.	-0.87	.
SMILES	Insulin prom inh	p97 inhibitor	Lmaj promast	bCat KO growth	ROMK mod	PTEN del growth
O=[N+]([O-])c1ccccc1OCCCN1CCOCC1	7	5	42	96	.	95
COc1ccc(C(=O)N2CCC(C(=O)Nc3ccc4c(c3)OCO4)CC2)cc1	-21	-2	52*	96	-0.7	100
Cc1ccc(C(=O)C[n+]2cccc3ccccc32)cc1	-96	2	4	79	.	81
Cc1ccc(Cn2nnnc2CN2CCC(c3nc4ccc(Cl)cc4[nH]3)CC2)cc1	.	-4	55*	23	.	14
Cc1ccccc1CSCC(=O)c1c(N)n(CC(C)C)c(=O)n(C)c1=O	-3	0	-2	54	-0.67	50
CC(C)Cn1c(N)c(C(=O)NCC2CCCO2)c2nc3ccccc3nc21 (stereo unspecified)	6	8	59*	70	-0.56	62
Cc1cc2cc(CN(Cc3ccc4c(c3)OCO4)Cc3nnnn3C3CCCC3)c(=O)[nH]c2cc1C	.	1	24	72	.	71
Nc1ncnc(Oc2cccc3cccnc23)c1[N+](=O)[O-]	.	3	96*	.	1.1	.
O=C(CSc1nc(O)cc(=O)n1-c1ccccc1)Nc1ccc(Br)cn1	.	4	4	.	0.16	.
O=C(Nc1ccc(C(=O)Oc2ccccc2)c(O)c1)c1ccco1	-32	-5	55*	71	-0.5	60
COc1cc(/C=N/NC(=O)CN2CCCCC2)ccc1OCc1ccccc1	-35	-3	95*	92	-1.9	96
CCCCOc1ccc(CN2CCC(O)CC2)cc1	64	2	91*	103	.	100
C=C(C)[C@@H]1CC=C(CN2CCC(CCOC)(C(=O)OCC)CC2)CC1	-250	5	79*	.	-1.1	.
O=C(Nc1cccc([N+](=O)[O-])c1)C1C2CC/C=C\CCC21 (stereo unspecified)	.	5	.	.	.	.
COc1cc(/C=N/NC(=O)c2cn(-c3cccc(C)n3)cn2)ccc1O	.	5	98*	.	-0.59	.
c1ccc(Cn2nnc3c(NCC4CCCO4)ncnc32)cc1 (stereo unspecified)	-91	1	-4	104	.	101
c1cc2c3c(cccc3c1)C(N1CCN(C3=Nc4cccc5cccc3c45)CC1)=N2	7	5	45	.	.	.
c1ccc(CSc2nc3ccccc3[nH]2)cc1	.	3	.	.	0.5	.
COc1cc(C2C(C#N)=C(C)NC(C)=C2C#N)cc(OC)c1OC	33	2	-4	87	0.58	98
O=C(CS(=O)(=O)c1ccccc1)Nc1ccc(N2CCOCC2)cc1	62	-2	-6	.	-0.29	.
OC(CNC1CCCC1)COc1ccc(-c2ccccc2)cc1 (stereo unspecified)	.	-3	98*	.	-3.4	.
O=C(CN(c1ccc(F)cc1)S(=O)(=O)c1ccccc1)NCCSC1CCCCC1	29	-1	33	86	-1.4	81
Cc1ccc(/C=N/N2CCN(Cc3ccc(Cl)cc3)CC2)o1	-3	-4	52*	100	0.2	95
C=CCNc1nc(N)c(C(=O)c2ccc3c(c2)OCO3)s1	.	-3	50*	78	0.057	68
Cc1ccc(OCCN2CCN(c3nc(NCc4ccco4)c4ccccc4n3)CC2)cc1	0	2	99*	33	0.016	24
